From PubChem BioAssay (NCATS)
Results filed as inconclusive are left out. Active and inactive are the calls of the source. Unless noted, calls follow the shape of the dose curve; as a rule, active = well fitted curve in either direction with a large enough effect (not every such curve was filed as active); inconclusive = small, poorly fitted or top-dose-only effect, or another doubt; inactive = flat fitted curve, though single readings scatter.

Tests used:
[1] = AP1 Signaling Pathway (AID 357); settings: ME-180 AP-1-bla reporter, EGF-induced, beta-lactamase ratio, 5 h; at 7.69 µM (top of the series) unless noted;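 also: ME-180 reporter cells stimulated with EGF at its EC50 level; % is scaled to controls: 0 for no effect and ±100 for the full control effect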
Method in brief: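 Modulation of EGF-driven AP-1 transcription was assessed with a beta-lactamase reporter in ME-180 cells. Compound and EC50 EGF were co-incubated 5 hours at 37 °C before 2.5-hour CCF4 loading at room temperature and dual-emission reading.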

[2] = Stat Signaling Pathway (AID 446); settings: ME-180 SIE beta-lactamase reporter, IL-6 stimulated, 5 h; at 7.69 µM (top of the series) unless noted;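 also: ME-180 cervical cancer cells given 40 pM IL-6 alongside compound; SIE-controlled beta-lactamase reporter measured as 460/530 nm FRET emission ratio; % is scaled to controls: 0 for no effect and ±100 for the full control effect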
Method in brief: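 ME-180 SIE-bla cells; overnight plating; cpd + IL-6 40 pM, 5 h, 37 C; LiveBLAzer 2.5 h RT; 460/530 nm emission ratio. Normalized to 300 pM IL-6 and 125 nM JAK inhibitor controls.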

[3] = target: Glucocorticoid receptor (Homo sapiens) (UniProt P04150); assay: GR-EFC Redistribution (AID 451; calls by dose curve; also: potency is read from the fitted curve at half-maximal effect); settings: CHO-K1 GR-EFC translocation, beta-gal luminescence, 2 h
Glucocorticoid receptor (Homo sapiens), sequence (P04150 whole entry, looked up, the tested form may be a part): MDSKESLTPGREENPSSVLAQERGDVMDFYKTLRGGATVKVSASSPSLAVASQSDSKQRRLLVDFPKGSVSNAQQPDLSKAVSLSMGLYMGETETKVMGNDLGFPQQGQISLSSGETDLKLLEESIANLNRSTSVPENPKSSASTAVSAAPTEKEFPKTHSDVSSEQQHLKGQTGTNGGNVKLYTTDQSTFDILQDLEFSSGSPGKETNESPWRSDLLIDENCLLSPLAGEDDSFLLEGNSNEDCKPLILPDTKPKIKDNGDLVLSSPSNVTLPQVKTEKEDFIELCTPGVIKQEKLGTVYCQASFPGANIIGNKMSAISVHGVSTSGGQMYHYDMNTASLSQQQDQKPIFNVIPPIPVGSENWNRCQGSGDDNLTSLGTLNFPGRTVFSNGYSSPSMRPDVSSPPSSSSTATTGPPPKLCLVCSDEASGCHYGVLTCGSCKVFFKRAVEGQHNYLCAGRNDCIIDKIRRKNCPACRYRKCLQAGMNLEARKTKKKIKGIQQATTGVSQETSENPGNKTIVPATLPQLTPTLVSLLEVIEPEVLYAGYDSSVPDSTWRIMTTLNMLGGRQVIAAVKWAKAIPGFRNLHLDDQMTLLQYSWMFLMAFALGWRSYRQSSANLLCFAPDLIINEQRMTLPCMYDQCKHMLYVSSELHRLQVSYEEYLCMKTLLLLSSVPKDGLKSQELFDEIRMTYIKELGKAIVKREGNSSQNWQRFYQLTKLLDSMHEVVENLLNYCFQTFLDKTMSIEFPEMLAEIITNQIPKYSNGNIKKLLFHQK
Method in brief: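 Translocation of GR-ED fusion to nuclear EA restores b-gal, read by luminescence after 1 h room-temperature detection. Engineered CHO-K1 biosensor cells, 1,000/well, exposed 2 h at 37 C to titrations up to 46 uM final.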

[4] = target: Mitogen-activated protein kinase 10 (Mus musculus) (UniProt Q61831); assay: JNK3 AlphaScreen Assay (AID 530);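 also: kinase came from lysate of stimulated human HepG2 cells; signal reports phosphorylation of biotinylated GST-cJun 1-79 at Ser73 with 10 µM ATP; % is scaled to controls: 0 for no effect and ±100 for the full control effect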
Method in brief: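 Compound titrations were preincubated 15 minutes at room temperature with substrate, antibody and pre-activated JNK3-containing HepG2 lysate. Reactions were started with 10 uM ATP and stopped with EDTA-containing bead buffer for AlphaScreen detection.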

[5] = target: 3',5'-cyclic-AMP phosphodiesterase 4B (Homo sapiens) (UniProt Q07343); assay: qHTS Assay for Inhibitors of PDE-IV (AID 607; active = well fitted activation curve with a large enough effect in the main read-out, with a control signal flat, not every such curve was filed as active; also: % of control where 0% means no effect)
3',5'-cyclic-AMP phosphodiesterase 4B (Homo sapiens), sequence (Q07343 whole entry, looked up): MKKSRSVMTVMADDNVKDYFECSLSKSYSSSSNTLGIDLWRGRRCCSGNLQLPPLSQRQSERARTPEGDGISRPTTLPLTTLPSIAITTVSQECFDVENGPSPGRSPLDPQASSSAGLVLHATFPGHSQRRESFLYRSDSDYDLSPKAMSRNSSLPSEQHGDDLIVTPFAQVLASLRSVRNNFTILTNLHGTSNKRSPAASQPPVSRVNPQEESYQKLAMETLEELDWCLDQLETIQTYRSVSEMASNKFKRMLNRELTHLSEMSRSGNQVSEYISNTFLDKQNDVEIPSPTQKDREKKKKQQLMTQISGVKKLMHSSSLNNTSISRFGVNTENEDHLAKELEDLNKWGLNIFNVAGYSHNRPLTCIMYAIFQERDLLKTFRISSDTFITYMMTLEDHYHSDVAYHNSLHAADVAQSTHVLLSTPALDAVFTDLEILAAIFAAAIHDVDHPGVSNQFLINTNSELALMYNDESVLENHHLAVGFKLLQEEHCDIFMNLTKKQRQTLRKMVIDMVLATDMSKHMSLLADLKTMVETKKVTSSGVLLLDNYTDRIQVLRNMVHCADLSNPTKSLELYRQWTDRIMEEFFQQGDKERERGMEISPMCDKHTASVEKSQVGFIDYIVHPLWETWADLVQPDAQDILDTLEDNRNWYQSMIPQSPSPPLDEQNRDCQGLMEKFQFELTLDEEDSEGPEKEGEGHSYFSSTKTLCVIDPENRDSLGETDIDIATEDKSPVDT
Method in brief: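 ACTOne HEK293 cells carry a modified cAMP-gated CNG channel and express endogenous PDE4; plated 1000 cells/well, compounds up to 22.9 uM final. Membrane-potential dye fluorescence (ex 535/em 590) was read; parental cells received 10 uM forskolin + 100 uM RO 20-1724.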

[6] = qHTS Assay for Lipid Storage Modulators (AID 1519; calls by dose curve); settings: Drosophila S3 cells, BODIPY lipid droplet/cell ratio, laser cytometry, cells loaded with oleic acid; for activity change, negative = inhibition: at 57.5 µM (top of the series)
Method in brief: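 Cells seeded at 5,000 per well were treated with compounds over a concentration series and loaded with oleic acid (400 uM, as added). Lipid droplet fluorescence (488 nm excitation, 500-530 nm channel) was read by laser-scanning cytometry and normalized to 20 uM Triacsin C.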

[7] = Primary qHTS for small molecule stabilizers of the endoplasmic reticulum resident proteome: Secreted ER Calcium Modulated Protein (SERCaMP) assay (AID 1508630; active = well fitted curve in the direction sought with a large enough effect; an effect the other way counts as inactive or inconclusive; also: % is scaled to controls: 0 for no effect and ±100 for the full control effect)
Method in brief: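 GLuc-SERCaMP-expressing SH-SY5Y cells, pretreated 16 h with compound, are challenged with thapsigargin to empty ER calcium stores; after 4 h, coelenterazine is added directly to the medium and luminescence is imaged.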

[8] = target: Cytochrome P450 1A2 (Homo sapiens) (UniProt P05177); assay: p450-cyp1a2 (AID 410; calls by dose curve; also: potency is read from the fitted curve at half-maximal effect;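 as to activity change, negative = inhibition: -100% = full effect of reference inhibitor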)
Cytochrome P450 1A2 (Homo sapiens), sequence (P05177 whole entry, looked up): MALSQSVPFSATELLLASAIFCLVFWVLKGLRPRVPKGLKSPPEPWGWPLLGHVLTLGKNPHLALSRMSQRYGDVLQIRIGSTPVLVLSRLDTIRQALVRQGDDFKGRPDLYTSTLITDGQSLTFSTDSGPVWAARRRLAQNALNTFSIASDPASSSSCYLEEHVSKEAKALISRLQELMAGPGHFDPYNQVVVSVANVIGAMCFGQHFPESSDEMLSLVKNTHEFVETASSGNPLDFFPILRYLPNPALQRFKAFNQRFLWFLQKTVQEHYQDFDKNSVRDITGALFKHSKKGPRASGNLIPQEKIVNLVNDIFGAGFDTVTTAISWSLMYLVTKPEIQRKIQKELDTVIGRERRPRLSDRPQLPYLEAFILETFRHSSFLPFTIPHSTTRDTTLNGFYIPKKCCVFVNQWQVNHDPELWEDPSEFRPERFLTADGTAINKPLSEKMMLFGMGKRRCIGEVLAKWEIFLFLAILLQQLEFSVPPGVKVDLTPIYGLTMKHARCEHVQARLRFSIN
Method in brief: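 Luminescent readout of luciferin formed from Luciferin-ME by human CYP1A2; data normalized against complete inhibition by 57 uM furafylline. Enzyme 20nM, substrate 100uM at Km, 100mM KPO4 buffer, 60 min reaction at room temperature.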

[9] = target: Glucocorticoid receptor (Homo sapiens) (UniProt P04150); assay: GR-GFP Redistribution (AID 450;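 active = compounds whose dose series gives a full or clear partial fitted curve of increased nuclear translocation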; also: potency is read from the fitted curve at half-maximal effect); settings: U2OS GR-GFP nuclear translocation, laser cytometry, 2 h
[10] = target: Cytochrome P450 3A4 (Homo sapiens) (UniProt P08684); assay: qHTS Assay for Activators of Cytochrome P450 3A4 (AID 885; active = well fitted curve in the direction sought with a large enough effect; an effect the other way counts as inactive or inconclusive; also: nearly all actives have a fitted effect of over 65% in size)
Cytochrome P450 3A4 (Homo sapiens), sequence (P08684 whole entry, looked up): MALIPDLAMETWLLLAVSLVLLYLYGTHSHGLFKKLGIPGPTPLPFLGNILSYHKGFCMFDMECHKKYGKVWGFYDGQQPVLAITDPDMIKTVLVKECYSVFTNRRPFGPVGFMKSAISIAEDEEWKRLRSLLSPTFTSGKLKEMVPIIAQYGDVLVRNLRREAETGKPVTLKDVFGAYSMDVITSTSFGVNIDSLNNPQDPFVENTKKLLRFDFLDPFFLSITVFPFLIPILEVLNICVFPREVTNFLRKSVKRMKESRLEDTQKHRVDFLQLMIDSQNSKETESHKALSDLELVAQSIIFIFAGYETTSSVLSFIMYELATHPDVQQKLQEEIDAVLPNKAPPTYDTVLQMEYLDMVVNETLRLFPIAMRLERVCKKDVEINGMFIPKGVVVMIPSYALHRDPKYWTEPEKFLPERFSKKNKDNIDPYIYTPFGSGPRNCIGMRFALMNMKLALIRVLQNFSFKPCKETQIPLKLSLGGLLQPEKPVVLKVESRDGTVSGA
Method in brief: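 20nM CYP3A4 + 25uM Luciferin-PPXE (=KM), 200mM KPO4; cpd 10 min RT; NADPH regen, 60 min RT; stop w/ detection buffer, 20 min; luminescence. Normalized to 57 uM ketoconazole.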

[11] = NFAT Signaling Pathway (AID 444); settings: Jurkat NFAT-bla M1, carbachol, beta-lactamase ratio, 5 h; at 7.69 µM (top of the series) unless noted
Method in brief: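 Read-out: CCF4 FRET ratio (460 nm/530 nm) after 1 h RT dye loading, used for %activity and AC50 from titration series. Cells: Jurkat NFAT-β-lactamase/M1 line, treated with compound plus 1 uM carbachol for 5 h, 37 °C.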

[12] = target: Ubiquitin carboxyl-terminal hydrolase 1 (Homo sapiens) (UniProt O94782); assay: Inhibitors of USP1/UAF1: Pilot qHTS (AID 504865; active = well fitted curve in the direction sought with a large enough effect; an effect the other way counts as inactive or inconclusive;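 also: rhodamine fluorescence freed from ubiquitin-rhodamine substrate followed over time; top concentration of the series differs between compounds; % is scaled to controls: 0 for no effect and ±100 for the full control effect; nearly all actives have a fitted effect of over 35% in size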)
Ubiquitin carboxyl-terminal hydrolase 1 (Homo sapiens), sequence (O94782 whole entry, looked up): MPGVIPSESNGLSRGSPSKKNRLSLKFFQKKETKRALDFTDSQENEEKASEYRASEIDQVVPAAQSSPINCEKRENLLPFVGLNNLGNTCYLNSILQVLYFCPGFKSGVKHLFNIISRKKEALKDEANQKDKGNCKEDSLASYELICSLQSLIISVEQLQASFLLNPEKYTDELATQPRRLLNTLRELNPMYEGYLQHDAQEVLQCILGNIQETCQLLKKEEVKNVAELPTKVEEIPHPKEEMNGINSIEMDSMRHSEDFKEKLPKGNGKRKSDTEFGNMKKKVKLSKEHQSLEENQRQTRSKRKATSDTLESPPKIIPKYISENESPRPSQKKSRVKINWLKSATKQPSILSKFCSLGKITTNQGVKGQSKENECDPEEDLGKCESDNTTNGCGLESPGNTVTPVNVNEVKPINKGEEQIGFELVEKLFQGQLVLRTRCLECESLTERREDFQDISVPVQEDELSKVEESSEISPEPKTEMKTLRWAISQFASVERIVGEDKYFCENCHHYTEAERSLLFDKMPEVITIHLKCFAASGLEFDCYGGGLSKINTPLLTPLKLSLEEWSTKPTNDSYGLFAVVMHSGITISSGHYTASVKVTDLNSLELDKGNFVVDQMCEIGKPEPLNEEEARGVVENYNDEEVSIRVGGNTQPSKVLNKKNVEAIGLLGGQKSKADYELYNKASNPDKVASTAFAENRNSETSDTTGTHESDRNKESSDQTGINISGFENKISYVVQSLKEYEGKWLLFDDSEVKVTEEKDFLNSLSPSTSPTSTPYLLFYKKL
Method in brief: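 Kinetic fluorescence assay: 1nM USP1/UAF1, 15 min compound preincubation, then 150nM Ub-Rho; 480/540 nm.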

[13] = target: Cytochrome P450 3A4 (Homo sapiens) (UniProt P08684); assay: qHTS Assay for Inhibitors and Substrates of Cytochrome P450 3A4 (AID 884; active = well fitted curve in the direction sought with a large enough effect; an effect the other way counts as inactive or inconclusive; also: potency is read from the fitted curve at half-maximal effect; nearly all actives have a fitted effect of over 50% in size)
Method in brief: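 20 nM human CYP3A4 with 25 uM Luciferin-PPXE (at KM) in 200 mM KPO4, preincubated 10 min with compound; NADPH regeneration started a 60 min RT reaction. Luciferin detected by luminescence, normalized to 57 uM ketoconazole as full inhibition.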

[14] = measured here: cell count channel max response
[15] = measured here: lipid channel max response

| Structure (SMILES) | activity change, negative = inhibition [1] | activity, negative = inhibition [2] | Potency [3] | Potency [4] | Potency [5] | activity change, negative = inhibition [6] | max response [6, 14] [%] | max response [6, 15] [%] | outcome [7] | Potency [8] | Potency [9] | Potency [10] | activity change, negative = inhibition [11] | Potency [12] | Potency [13] |
| --- | --- | --- | --- | --- | --- | --- | --- | --- | --- | --- | --- | --- | --- | --- | --- |
| O=C(c1ccncc1)N1CCC2(CC1)CCN(c1ccncc1)CC2 | -16.4% (inactive) | 5.08% (inactive) | > 46 µM (inactive) | inactive | inactive | 1.78% (inactive) | -11.6 | -7.91 | inactive |  |  |  |  |  |  |
| CS(=O)(=O)Nc1cccc(-c2nc(NCCN3CCOCC3)c3ccccc3n2)c1 | -21.3% (inactive) | -7.39% (inactive) | > 46 µM (inactive) | inactive | inactive | 9.69% (inactive) | -5.53 | 2.51 | inactive | 25.1 µM (active) | > 46 µM (inactive) | inactive |  |  |  |
| CC(=O)N1CCC[C@@]2(CCN(Cc3nccs3)C2)C1 | 1.66% (inactive) | 4.24% (inactive) | > 46 µM (inactive) | inactive |  | 6.81% (inactive) | 16.2 | 26.9 | inactive | inactive |  | inactive | 8.54% (inactive) |  |  |
| COCC(=O)N1CCC2(CCCN(Cc3ccc(C#N)cc3)C2)CC1 | 12.6% (inactive) | 1.68% (inactive) | > 46 µM (inactive) | inactive |  | 4.66% (inactive) | -1.66 | 3.44 | inactive |  |  |  |  |  |  |
| COCCNc1nc(-c2ccccc2C)nc2ccccc12 |  | 5.05% (inactive) | > 46 µM (inactive) | inactive | inactive | 7.59% (inactive) | 3.47 | 22.3 | inactive | 1.26 µM (active) | > 46 µM (inactive) | inactive | -2.48% (inactive) |  |  |
| COc1ccc(CNc2cc(-c3ccccc3CN(C)C)ncn2)c(OC)c1 | -0.546% (inactive) | 10.5% (inactive) | > 46 µM (inactive) | inactive | inactive | 3.53% (inactive) | 8.17 | 12.8 | inactive | 15.8 µM (active) | > 46 µM (inactive) | inactive |  | inactive |  |
| COCC(=O)N1CCC2(CC1)CCN(C(=O)NC(C)C)CC2 | -2.26% (inactive) | 6.66% (inactive) | > 46 µM (inactive) | inactive | inactive | 0.579% (inactive) | 13.2 | 16.2 | inactive |  |  |  | 0.244% (inactive) |  |  |
| CC(=O)N1CCC[C@@]2(CCN(C(=O)Nc3cccc(C#N)c3)C2)C1 | -7.34% (inactive) | 7.98% (inactive) | > 46 µM (inactive) | inactive | inactive | 2.15% (inactive) | -7.31 | -0.637 | inactive |  |  |  | 23.9% (inactive) |  |  |
| COc1ccc2[nH]cc(CCNc3ccnc(-c4cccc(NS(C)(=O)=O)c4)n3)c2c1 | -8.22% (inactive) | -27.4% (inactive) | > 46 µM (inactive) | inactive | inactive | 8.87% (inactive) | -1.88 | 5.22 | inactive | 1.58 µM (active) | > 46 µM (inactive) | inactive |  | inactive |  |
| Cc1nc2cnc(N3CCNCC3)nc2n(CCC#N)c1=O | -1.38% (inactive) | -12.7% (inactive) | > 46 µM (inactive) | inactive | inactive | 4.65% (inactive) | 11.9 | 19.3 | inactive |  | > 9.22 µM (inactive) |  | -8.3% (inactive) |  |  |
| O=C(Nc1cccc(F)c1)N1CC2(CCN(C(=O)c3cnccn3)CC2)C1 | -4.36% (inactive) | -2.15% (inactive) | > 46 µM (inactive) | inactive | inactive | 6.82% (inactive) | 10.6 | 20.5 | inactive |  |  |  | 20.8% (inactive) |  |  |
| Cc1cccc(CNc2ncnc3ccc(-c4c(C)noc4C)cc23)c1 | 14.8% (inactive) |  | > 46 µM (inactive) | inactive |  | -3.45% (inactive) | -9.91 | -10.6 | inactive | 5.01 µM (active) | > 46 µM (inactive) | inactive |  |  | 0.794 µM (active) |
| CS(=O)(=O)N1CCC2(CCCN(Cc3ccc(C#N)cc3)C2)CC1 | -16.1% (inactive) | -15% (inactive) | > 46 µM (inactive) | inactive | inactive | 1.06% (inactive) | -8.06 | -6.26 | inactive |  |  |  |  |  |  |
| O=C(c1ccncc1)N1CCC2(CCN(Cc3nccs3)CC2)CC1 | 6.32% (inactive) | 4.96% (inactive) | > 46 µM (inactive) |  | inactive | -1.51% (inactive) | 5.19 | 5.04 | inactive | inactive |  |  |  |  |  |
| Cn1cccc1C(=O)N1CCC2(CCCN(c3ccncc3)C2)CC1 | 11.9% (inactive) | 0.921% (inactive) | > 46 µM (inactive) | inactive | inactive | 5.74% (inactive) | 8.08 | 18.3 | inactive |  |  |  |  |  |  |
| CC(=O)NCCNc1nc(-c2ccc(N(C)C)cc2)nc2ccccc12 | 7.41% (inactive) |  | > 46 µM (inactive) | inactive | inactive | 9.02% (inactive) | 13 | 24.4 | inactive | 3.16 µM (active) | > 46 µM (inactive) | inactive | -28.2% (inactive) | inactive |  |
